Compound activity as filed in PubChem.
Only some compounds are listed: those with a hit (about 1.2% of all), similar ones and a draw of the others.
Efflux pump inh – inhibitors of Candida antifungal efflux pumps expressed in yeast; S. cerevisiae Candida pump triplex, Nile Red efflux; inhibition, % at 10 µM; 330,000 compounds, 0.44% hits; AID 485275;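 active means plate passing quality check with inhibition over a set limit, or well fluorescence over plate mean plus 4 SD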;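 further: Nile Red retained in pooled yeast measured as flow cytometry median fluorescence; 0% = buffer negative control and 100% = Enniatin B positive control; higher means more Nile Red kept so more efflux inhibition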
LRH-1 inv ag – inverse agonists of human LRH-1 (NR5A2) | O00482 | HEK293T StAR-luciferase reporter, LRH-1 transfected, 24 h | inhibition, % at 3.6 µM | 360,000 compounds, 0.13% hits | AID 602396;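 active means inhibition above the mean inhibition of all tested compounds plus 3 SD, cut at about 73% in these data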;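 further: 0% = DMSO wells and 100% = reporter-only cells lacking LRH-1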
COUP-TFII inh – inhibitors of human COUP-TFII (NR2F2); AID 686940; HEK293T NGFI-A luciferase reporter, luminescence; 370,000 compounds, 0.7% hits; P24468; inhibition, % at 8.6 µM;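 active means inhibition above a per-plate cutoff, mean inhibition of test wells between control levels plus 3 SD, cut at about 38% in these data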;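 further: cells cotransfected with COUP-TFII expression vector driving the NGFI-A reporter; 0% = median of COUP-TF2 test wells and 100% = reporter-only cells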
NCOA1 inh – inhibits human SRC1 coactivator | HEK293 GAL4-SRC1 luciferase reporter, luminescence | Q15788 | 360,000 compounds, 0.12% hits | inhibition, % at 3.6 µM;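 active means inhibition above the campaign mean plus 3 SD, with each screening campaign given its own cutoff, cut at about 60% in these data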;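 further: 0% = DMSO treated cells and 100% = gossypol at 36 µM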
SRC2 inh – human SRC2 (NCOA2) inhibition. 370,000 compounds, 0.17% hits. Q15596. AID 651957. HEK293 GAL4-SRC2 luciferase reporter, luminescence. inhibition, % at 9 µM;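 active means inhibition above the mean inhibition of all tested compounds plus 3 SD, set per campaign, cut at about 52% in these data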;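 further: 0% = DMSO treated cells and 100% = cells given Gossypol at 36 µM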
NCOA3 inh – human NCOA3 inhibition; Q9Y6Q9; 360,000 compounds, 0.17% hits; HEK293 GAL4-SRC3 luciferase reporter, luminescence; inhibition, % at 3.6 µM;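 active means inhibition above a per-campaign cutoff, the mean of all compounds plus 3 SD, cut at about 60% in these data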;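 further: 0% = DMSO-treated cells and 100% = gossypol-treated cells at 36 µM; higher means less SRC3-driven luciferase light from the GAL4 reporter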
* marks the source's active call; other numbers are inactive results; . = not tested or not shown.

SMILES	Efflux pump inh	LRH-1 inv ag	COUP-TFII inh	NCOA1 inh	SRC2 inh	NCOA3 inh
COc1ccc(C(=O)C2CCN(C(=S)NCCc3ccccc3)CC2)cc1	-0.1	3.7	-4.9	9.1	-16.5	3.6
CC(C)CC(=O)/C(=C\c1ccc(Cl)cc1Cl)n1cncn1	.	26.7	.	47.0	.	70.7*
NC(=O)c1cccc(-c2cnc(N)c(C(=O)c3cccnc3)n2)c1	.	62.5	.	75.1*	.	62.8*
Cc1nc2ccccc2n1Cc1ccccc1	0.1	9.6	5.1	8.6	1.8	-6.0
O=C(c1cn(-c2ccccc2)nc1-c1ccc(F)cc1)N1CCOCC1	-0.1	-3.6	23.4	-8.1	-16.1	-13.3
C=CCn1c(Cc2cccs2)nnc1SCC(=O)Nc1cccc(OC)c1	0.0	6.1	4.7	-13.2	-10.2	-6.1
CC(C)CCNc1nc(N)c([N+](=O)[O-])c(NC2CCCCC2)n1	-0.1	21.9	10.1	7.8	4.3	6.6
CCCCS(=O)c1c(O)c2ccccc2[nH]c1=O (centres undefined)	-0.1	0.3	0.4	-6.9	10.8	-8.9
C=CC[n+]1ccc(/C=C2\C=Cc3cc(C)ccc3N2CC)c2ccccc21	.	86.0*	.	51.4	.	72.8*
CC[C@@H](C(=O)[C@@H](C)[C@@H](O)[C@H](C)[C@@H]1O[C@@H]([C@@H](CC)C(=O)O)CC[C@@H]1C)[C@H]1O[C@]2(C=C[C@@H](O)[C@]3(CC[C@@](C)([C@H]4CC[C@](O)(CC)[C@H](C)O4)O3)O2)[C@H](C)C[C@@H]1C	.	85.8*	44.8*	-39.4	2.5	62.2*
O=C(O)CC/C(=N/NC(=O)c1ccc(-c2ccccc2)cc1)c1ccccc1	-0.2	-2.9	-5.0	-17.0	11.5	11.3
CC(=O)Nc1ccc(NC(=O)c2ccc(CN3CCc4ccccc4C3)cc2)cc1	0.0	-4.8	2.2	-25.2	-4.1	-7.0
C[n+]1c(-c2ccccc2)cc2c(=Cc3ccccc3)c3ccccc3n21	.	57.6	31.1	26.7	2.0	62.4*
C=CCN1C(=O)C(O)(CC(=O)c2ccco2)c2cc(Br)ccc21 (centres undefined)	0.0	0.4	-18.5	-6.7	0.1	11.1
O=C(N/N=C\c1ccc(-c2ccc([N+](=O)[O-])cc2)o1)c1ccc2c(c1)OCO2	0.0	10.3	1.3	-25.4	0.9	-5.1
CCC1(c2ccccc2)NC(=O)N(CC(=O)NNC(=O)c2ccc(F)cc2)C1=O (centres undefined)	.	7.1	3.1	-31.6	7.5	4.2
Cn1c(SCc2cccnc2)nnc1-c1c[nH]c2ccccc12	-0.2	-11.5	-40.4	11.1	-7.7	-4.4
O=C1C(=C(I)I)c2ccccc2-c2ccccc21	.	44.1	28.4	-76.9	86.3*	-33.0
COc1ccc(Cc2noc(CN(C)CC3CCN(Cc4ccccc4)CC3)n2)cc1OC	-0.1	-1.3	23.6	-11.8	-2.9	-2.6
CC(=O)c1ccc(NC(=O)CN2C(=O)/C(=C/C(C)=C/c3ccccc3)SC2=S)cc1	.	18.9	-1.4	-4.5	-9.3	12.8
O=C(Cn1nc(-c2ccccc2)ccc1=O)Nc1cccc(NC(=O)c2ccccn2)c1	-0.1	.	-11.6	.	-8.0	.
Cc1ccc(N(Cc2cc(=O)[nH]c3ccccc23)C(=O)CCl)c(C)c1	0.0	59.8	8.0	27.1	68.6*	41.6
Nc1nc(N)nc(-c2cc(O)ccc2O)n1	-0.2	54.4	25.3	71.2*	38.7	59.5
Nc1nc(NCc2ccco2)nc(N2CCCC2)c1[N+](=O)[O-]	-0.1	-14.3	3.9	7.8	-1.9	12.4
CCN(CC)Cc1c(O)ccc2c([N+](=O)[O-])c(C)n(-c3ccc(OC)cc3)c12	0.2	23.9	33.2	60.9*	46.9	49.1
SMILES	Efflux pump inh	LRH-1 inv ag	COUP-TFII inh	NCOA1 inh	SRC2 inh	NCOA3 inh
S=C(NCCCCN(Cc1ccc(Cl)cc1)c1ccc(Br)cn1)NCCCc1cnc[nH]1	.	95.3*	29.4	36.6	40.6	60.0
Cc1cc(/C=C2\SC(=S)NC2=O)c(C)n1-c1cccc(O)c1	0.8*	-75.8	-25.3	-83.7	-70.5	-33.9
C=C1C(=O)C23CCC4C(C)(C(=O)OC)CCCC4(C)C2CCC1(O)C3 (centres undefined)	.	42.5	78.4*	35.9	68.2*	10.0
CCOc1ccc(NC(=O)CCNS(=O)(=O)c2cccs2)cc1	0.8	15.0	-14.2	2.9	-4.2	8.9
CCc1nc2ccc(C(=O)N3CCN(c4cccc(C)c4C)CC3)cc2nc1CC	0.2	-13.1	3.8	-31.6	6.7	15.4
CCN(CC)C(=O)CSc1nnc(CNc2ccc(F)cc2)n1-c1ccccc1	0.2	7.0	1.8	0.4	1.9	14.0
COc1ccc(/C=C2\CN(Cc3ccccc3)C/C(=C\c3ccc(OC)c(O)c3)C2=O)cc1O	0.1	15.7	4.4	32.6	52.2*	43.5
O=C1[C@@H]2Cc3c([nH]c4ccccc34)C(c3ccc([N+](=O)[O-])cc3)N2C(=O)CN1C1CC1 (some centres undefined)	0.0	50.9	26.0	75.2*	-8.3	68.7*
COc1ccc(N(C(=O)CCl)C(C(=O)NCCc2ccccc2)c2cccs2)cc1Cl (centres undefined)	-0.2	39.6	25.9	2.7	47.8	76.3*
CC(C)(C)c1ccc(-c2cc(N)n[nH]2)cc1	0.0	-29.4	2.2	13.6	55.0*	13.5
Cc1ccc(S(=O)(=O)/C(=C/Cl)NC(=O)c2ccccc2)cc1	-0.1	49.4	30.3	14.8	61.0*	51.9
CCc1nc2c(OCc3ccc(Cl)cc3)cccn2c1N(C)C(=O)c1ccco1	.	0.1	6.8	15.3	-12.8	2.2
CCC(=O)Nc1cc2nn(-c3ccc(C)cc3)nc2cc1C	0.1	18.4	46.3*	43.8	6.4	33.6
O=C(NC1CCCCC1)C(c1ccc(F)cc1)N(CCCN1CCOCC1)C(=O)c1ccc(CN2CCOCC2)o1 (centres undefined)	0.1	21.1	-4.4	93.0*	0.2	-4.8
COCCCNC(=S)Nc1ccc2nc(N3CCOCC3)cc(C)c2c1	-0.1	-0.1	7.5	15.3	-16.6	5.2
COc1ccccc1-c1cc(C(=O)NC2CCN(C)CC2)c2ccc(Cl)c(C)c2n1	1.6*	2.9	-8.1	-28.9	-15.8	6.0
CC(C)CN(C(=O)COC(=O)COc1ccc2ccccc2c1)c1c(N)n(Cc2ccccc2)c(=O)[nH]c1=O	-0.1	-0.5	0.7	6.3	-9.8	-3.0
C#CCOCCOCCOCCNc1nc(N2CCN(C(=O)CCCCCCCCCCNC(=O)[C@H]([C@@H](C)CC)n3cc(CCCCN=C(N)N)nn3)CC2)nc(N2CCN(C(=O)CCCCCCCCCCNC(=O)[C@H](CCCCN)n3cc(C[C@@H](C)CC)nn3)CC2)n1	85.4*	.	.	.	.	.
O=C(NCc1ccccc1)c1cc(C2CCCN(C(=O)C3CC3)C2)on1 (centres undefined)	.	-27.4	-25.6	-37.6	15.1	-28.7
O=C(O)CCSc1nnc(-c2ccc3c(c2)OCO3)o1	-0.4	-1.5	26.9	16.2	69.6*	10.5
O=[N+]([O-])c1ccc(O)c(/C=N/Nc2nc3ccccc3[nH]2)c1	-0.1	91.3*	-33.6	17.0	8.1	63.7*
CN(C)S(=O)(=O)c1ccc(-c2csc(N/N=C/c3ccco3)n2)cc1	0.0	1.4	20.5	58.9	30.3	73.3*
CC(=NNC(=S)N1CCN(C2CCCCCC2)CC1)c1ccccn1	.	64.5	31.9	72.8*	27.3	68.8*
